These results are taken from PMC5700166.

Positions count from the first letter of the chain named.

Test in all cases: protein-binding microarray (PBM); PBM: ~300 nM protein, 6 mM HEPES pH 7.8, 80 mM KCl, 0.5 mM EDTA, 0.5 mM EGTA, 6% glycerol, 35 ng/ul poly-dIdC, 1% milk, 1 h, room temperature; Ap Aiptasia and Nv Nematostella (sea anemones) / Co Capsaspora / Aq Amphimedon (sponge) / Dm Drosophila / Hu human; RHD is the Rel homology domain; high values mean tight binding
Common to all, as to conditions: dsDNA, one strand shown

Test [1] has as its target T1, GST-Ap-NF-kB RHD (Exaiptasia pallida (Aiptasia), UniProt A0A913YAJ5 2-422).
T1 sequence: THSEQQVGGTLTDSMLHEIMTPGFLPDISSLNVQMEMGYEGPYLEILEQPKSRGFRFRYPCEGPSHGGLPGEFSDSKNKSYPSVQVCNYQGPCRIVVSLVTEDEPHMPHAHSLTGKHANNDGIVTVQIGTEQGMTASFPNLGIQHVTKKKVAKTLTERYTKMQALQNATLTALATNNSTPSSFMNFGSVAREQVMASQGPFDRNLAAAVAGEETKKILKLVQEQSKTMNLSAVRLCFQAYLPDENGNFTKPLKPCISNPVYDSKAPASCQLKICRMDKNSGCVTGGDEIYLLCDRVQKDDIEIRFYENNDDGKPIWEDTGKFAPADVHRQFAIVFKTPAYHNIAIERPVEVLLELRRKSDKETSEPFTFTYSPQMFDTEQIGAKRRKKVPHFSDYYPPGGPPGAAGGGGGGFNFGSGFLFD

The target of test [2] is T2, GST-Nv-NF-kB (Cys allele) (Nematostella vectensis, UniProt E5G601 2-411).
T2 sequence: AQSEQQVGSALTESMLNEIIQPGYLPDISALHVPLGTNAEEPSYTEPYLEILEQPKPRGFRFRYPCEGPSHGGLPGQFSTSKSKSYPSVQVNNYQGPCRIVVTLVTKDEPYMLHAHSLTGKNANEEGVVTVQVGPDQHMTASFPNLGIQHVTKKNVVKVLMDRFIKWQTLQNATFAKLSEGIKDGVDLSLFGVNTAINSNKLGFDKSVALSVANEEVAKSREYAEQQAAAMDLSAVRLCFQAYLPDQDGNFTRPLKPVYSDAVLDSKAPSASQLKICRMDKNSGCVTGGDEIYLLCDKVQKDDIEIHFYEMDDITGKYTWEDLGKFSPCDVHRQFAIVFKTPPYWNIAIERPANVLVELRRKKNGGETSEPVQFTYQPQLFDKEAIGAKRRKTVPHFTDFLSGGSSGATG

For test [3], the target named is T3, GST-Nv-NF-kB (Ser allele) (Nematostella vectensis, UniProt A7UNT2 2-411).
T3 sequence: T2 sequence with Q21R, C66S, S207N, E215Q, V217A, E225K, A268E, D399E

Test [4] has as its target T4, GST-Co-NF-kB (Capsaspora owczarzaki, UniProt F1ARL5 200-546).
T4 sequence: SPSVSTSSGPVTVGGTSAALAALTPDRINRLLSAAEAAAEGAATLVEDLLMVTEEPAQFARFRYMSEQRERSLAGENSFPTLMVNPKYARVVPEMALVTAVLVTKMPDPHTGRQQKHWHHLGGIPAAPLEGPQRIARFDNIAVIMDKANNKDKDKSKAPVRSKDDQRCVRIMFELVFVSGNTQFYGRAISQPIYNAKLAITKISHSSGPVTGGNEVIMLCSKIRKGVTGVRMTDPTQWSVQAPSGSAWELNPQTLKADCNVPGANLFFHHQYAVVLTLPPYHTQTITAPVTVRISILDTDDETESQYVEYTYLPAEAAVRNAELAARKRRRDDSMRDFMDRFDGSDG

Test [5] has as its target T5, GST-Dm-Relish (Drosophila melanogaster, UniProt Q94527 99-473).
T5 sequence: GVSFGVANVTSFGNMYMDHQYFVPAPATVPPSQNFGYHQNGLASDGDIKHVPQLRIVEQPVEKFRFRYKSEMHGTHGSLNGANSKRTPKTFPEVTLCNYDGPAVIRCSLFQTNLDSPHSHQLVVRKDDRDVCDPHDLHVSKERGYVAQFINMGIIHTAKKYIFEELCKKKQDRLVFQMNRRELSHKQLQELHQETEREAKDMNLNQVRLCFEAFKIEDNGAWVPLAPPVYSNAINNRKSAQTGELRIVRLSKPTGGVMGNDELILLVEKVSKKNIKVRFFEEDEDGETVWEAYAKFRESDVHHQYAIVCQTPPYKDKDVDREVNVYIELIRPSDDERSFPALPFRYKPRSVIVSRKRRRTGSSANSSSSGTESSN

Test [6] addresses T6, GST-Aq-NF-kB (Amphimedon queenslandica, UniProt A9Y5G7 2-389).
T6 sequence: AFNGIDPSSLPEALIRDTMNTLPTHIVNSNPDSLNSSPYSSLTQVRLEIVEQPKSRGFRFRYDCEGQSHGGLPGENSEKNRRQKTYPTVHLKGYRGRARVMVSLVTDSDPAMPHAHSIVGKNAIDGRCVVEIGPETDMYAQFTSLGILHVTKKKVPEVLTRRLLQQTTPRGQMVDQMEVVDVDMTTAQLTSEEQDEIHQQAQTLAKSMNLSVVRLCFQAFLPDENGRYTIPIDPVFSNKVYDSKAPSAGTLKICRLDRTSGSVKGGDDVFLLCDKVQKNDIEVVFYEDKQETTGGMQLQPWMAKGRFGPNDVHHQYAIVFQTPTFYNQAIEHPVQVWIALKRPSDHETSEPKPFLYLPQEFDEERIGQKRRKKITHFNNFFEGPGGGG

Consider “CCGATTAACATCAATTTATCCCCTGATGTTAATCGGGTCTTGATTCGCTTGACGCTGCTG”, for which the binding signal in test [1] turned out to be 5.26 z-score; in test [2], 5.83 z-score; in test [3], 7.39 z-score; in test [4], 7.11 z-score; in test [5] it was 3.35 z-score; in test [6], 3.84 z-score.
As to “CCGATTAACATCATTAGGGAAAATGATGTTAATCGGGTCTTGATTCGCTTGACGCTGCTG”, the binding signal in test [1] was determined as 3.51 z-score; in test [2], 6.08 z-score; in test [3] it was 7.94 z-score; in test [4] it was 2.21 z-score; in test [5] it was 1.55 z-score; in test [6], 4.53 z-score.
Regarding “CCGATTAACATCAGGGGAACTAATGATGTTAATCGGGTCTTGATTCGCTTGACGCTGCTG”, the binding signal is 4.99 z-score in test [1]; 5.41 z-score in test [2]; 6.66 z-score in test [3]; 6.12 z-score in test [4]; 4.37 z-score in test [5]; 4.07 z-score in test [6].
On to “CCGATTAACATCAAGCCCCCCCATGATGTTAATCGGGTCTTGATTCGCTTGACGCTGCTG”, for which the binding signal in test [1] was 4.83 z-score; in test [2], 3.07 z-score; in test [3], 3.1 z-score; in test [4], 3.51 z-score; in test [5] it was 3.97 z-score; in test [6], 3.85 z-score.
Consider “CCGATTAACATCACGAAATTCCCTGATGTTAATCGGGTCTTGATTCGCTTGACGCTGCTG”, for which the binding signal turned out to be 4.84 z-score in test [1]; 6.78 z-score in test [2]; 7.28 z-score in test [3]; 4.17 z-score in test [4]; 4.59 z-score in test [5]; 5.74 z-score in test [6].
Turning to “CCGATTAACATCAATTTCCCGTATGATGTTAATCGGGTCTTGATTCGCTTGACGCTGCTG”, the binding signal in test [1] came out at 2.46 z-score; in test [2], 4.12 z-score; in test [3], 4.4 z-score; in test [4] it was 3.1 z-score; in test [5] it was 1.58 z-score; in test [6] it was 3.17 z-score.
With “CCGATTAACATCAAAAGTTTCCCTGATGTTAATCGGGTCTTGATTCGCTTGACGCTGCTG”, the binding signal was 5.05 z-score in test [1]; 7.19 z-score in test [2]; 6.7 z-score in test [3]; 6.99 z-score in test [4]; 4.85 z-score in test [5]; 7 z-score in test [6].
Regarding “CCGATTAACATCAGGGGAACCTATGATGTTAATCGGGTCTTGATTCGCTTGACGCTGCTG”, the binding signal turned out to be 6.11 z-score in test [1]; 6.27 z-score in test [2]; 7.41 z-score in test [3]; 5.66 z-score in test [4]; 4.09 z-score in test [5]; 4.46 z-score in test [6].
On to “CCGATTAACATCAAAATTCCCTCTGATGTTAATCGGGTCTTGATTCGCTTGACGCTGCTG”, for which the binding signal in test [1] was 5.17 z-score; in test [2], 7.29 z-score; in test [3] it was 7.2 z-score; in test [4] it was 3.2 z-score; in test [5], 5.36 z-score; in test [6], 6.5 z-score.
For “CCGATTAACATCACGGGATTTTCTGATGTTAATCGGGTCTTGATTCGCTTGACGCTGCTG”, the binding signal in test [1] worked out at 5.11 z-score; in test [2], 4.77 z-score; in test [3] it was 4.15 z-score; in test [4] it was 1.98 z-score; in test [5], 6.84 z-score; in test [6] it was 5.2 z-score.
Take “CCGATTAACATCAACGTTTTCCCTGATGTTAATCGGGTCTTGATTCGCTTGACGCTGCTG”: the binding signal in test [1] came to 3.04 z-score; in test [2], 4.61 z-score; in test [3] it was 6.7 z-score; in test [4], 4.29 z-score; in test [5] it was 1.51 z-score; in test [6], 3.21 z-score.
